Assay results from PubChem BioAssay (NCATS).
Inconclusive results are not listed. Calls of active or inactive are those of the source. Calls come from the whole dose curve; as a rule, active = well fitted cell-killing curve with a large enough effect; inconclusive = small, poorly fitted or top-dose-only effect; inactive = no such curve, though single readings can be large or run the other way.

Experiment: qHTS of pediatric cancer cell lines to identify multiple opportunities for drug repurposing: Primary screen for SJ-GBM2 cells (AID 1347091)
Settings: SJ-GBM2 viability, CellTiter-Glo luminescence, 48 h; series mostly up to 46 µM
How it was run: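 Eight- or eleven-point concentration series, 48 h treatment at 37 degrees C in growth media; readout CellTiter-Glo luminescence. Potency and efficacy were taken from the concentration-response curves.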
Potency is the fitted concentration of half-maximal effect.

| SMILES | Potency |
| --- | --- |
| CO[C@@H]1[C@H](N(C)C(=O)c2ccccc2)C[C@H]2O[C@]1(C)n1c3ccccc3c3c4c(c5c6ccccc6n2c5c31)C(=O)NC4 | 833 nM (active) |
| CCCCCCCc1ccc(CCc2cccc(O)c2C(=O)O)cc1 | 23500 nM (active) |
| C[C@H](NC(=O)Cc1cc(F)cc(F)c1)C(=O)N[C@@H]1C(=O)N(C)c2ccccc2-c2ccccc21 | inactive |
| Cc1cc(Nc2nc(N[C@@H](C)c3ncc(F)cn3)ncc2Cl)n[nH]1 | 23500 nM (active) |
| CCc1cc(Nc2nccc(-c3c(-c4ccc(OC)c(C(=O)Nc5c(F)cccc5F)c4)nc4ccccn34)n2)c(OC)cc1N1CCC(N2CCN(S(C)(=O)=O)CC2)CC1 | inactive |
| COc1cc2nccc(Oc3ccc(NC(=O)NC4CC4)c(Cl)c3)c2cc1C(N)=O | 526 nM (active) |
| Cc1ccccc1C(C(=O)NC1CCCC1)N(C(=O)Cn1cnc2ccccc21)c1cccc(F)c1 (stereo not drawn) | inactive |
| COc1cccc2cc(-c3nc(C4CCC(C(=O)O)CC4)n4ncnc(N)c34)[nH]c12 (stereo not drawn) | 935 nM (active) |

Experiment: qHTS of pediatric cancer cell lines to identify multiple opportunities for drug repurposing: Primary screen for A673 cells (AID 1347092); note: nearly all actives have a fitted effect of over 45% in size
Settings: A673 Ewing sarcoma viability, CellTiter-Glo ATP luminescence, 48 h; series mostly up to 46 µM
How it was run: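 A673 cells (500-1,000 cells/well in growth media) were pre-incubated 5 h at 37 degrees C, then exposed to compounds for 48 h. Viability was read as CellTiter-Glo luminescence; concentration-response curves came directly from the primary screen.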

| SMILES | Potency |
| --- | --- |
| COc1ccc2c3n(c(=NC(=O)c4cccnc4)nc2c1OC)CCN3 | 743 nM (active) |
| CC(c1cc2ccccc2s1)N(O)C(N)=O (stereo not drawn) | inactive |
| CCOc1cc(N2CCC(O)CC2)ccc1Nc1ncc2c(n1)N(C)c1ccccc1C(=O)N2C | 4.7 nM (active) |
| Cc1cccc(-c2nn(C(=S)Nc3ccccc3)cc2-c2ccnc3ccccc23)n1 | inactive |
| Fc1ccc(Cl)cc1-c1nc(Nc2ccncc2)c2nccnc2n1 | inactive |
| CCc1ccc(CCOc2ccc(CC3SC(=O)NC3=O)cc2)nc1 (stereo not drawn) | inactive |
| Nc1cccc(S(=O)(=O)N2CCCN(S(=O)(=O)c3ccc4c(c3)OCCO4)CC2)c1 | inactive |
| CN(C)c1ccc(Nc2nc(N)n(C(=O)c3c(F)cccc3F)n2)cc1 | 2350 nM (active) |
| C[C@]1(c2nc3c(C(N)=O)cccc3[nH]2)CCCN1 | 14800 nM (active) |
| COc1c(Cl)cc2c([nH]c3cnccc32)c1NC(=O)c1cccnc1C | 469 nM (active) |
| COc1ccc(-c2ccc3c(N4CCOCC4)nc(N4C[C@@H](C)O[C@@H](C)C4)nc3n2)cc1CO | 11800 nM (active) |
| NC(=O)C1CCCc2c1[nH]c1ccc(Cl)cc21 (stereo not drawn) | 23500 nM (active) |
| CO[C@@H]1[C@H](N(C)C(=O)c2ccccc2)C[C@H]2O[C@]1(C)n1c3ccccc3c3c4c(c5c6ccccc6n2c5c31)C(=O)NC4 | 935 nM (active) |
| Cc1cc(Nc2nc(N[C@@H](C)c3ncc(F)cn3)ncc2Cl)n[nH]1 | 1180 nM (active) |
| COc1cc2nccc(Oc3ccc(NC(=O)NC4CC4)c(Cl)c3)c2cc1C(N)=O | 469 nM (active) |
